Assay results taken from PubChem BioAssay AID720648 (The Scripps Research Institute Molecular Screening Center, 2013).
Hit rate of the full screen: of about 370,000 compounds, about 3,100 (0.84%) were called active.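 The calls were made as follows: active = inhibition above the mean of compounds lying between control limits plus 3 SD, set per campaign (cut at about 8.5% in these data); inactive = the rest.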 For the sample, actives were picked, then their nearest neighbours and some compounds at random.

molecular target: Disintegrin and metalloproteinase domain-containing protein 17 (Homo sapiens) (UniProt P78536); test: ADAM17 inhibitors, primary screen, biochemical, QFRET (AID 720648); conditions: recombinant ADAM17, EDANS/DABCYL FRET peptide cleavage; at 6.95 µM; active compounds read high;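 also: 0% = DMSO-only wells as the low control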
Sequence (P78536 215-824 limits assumed): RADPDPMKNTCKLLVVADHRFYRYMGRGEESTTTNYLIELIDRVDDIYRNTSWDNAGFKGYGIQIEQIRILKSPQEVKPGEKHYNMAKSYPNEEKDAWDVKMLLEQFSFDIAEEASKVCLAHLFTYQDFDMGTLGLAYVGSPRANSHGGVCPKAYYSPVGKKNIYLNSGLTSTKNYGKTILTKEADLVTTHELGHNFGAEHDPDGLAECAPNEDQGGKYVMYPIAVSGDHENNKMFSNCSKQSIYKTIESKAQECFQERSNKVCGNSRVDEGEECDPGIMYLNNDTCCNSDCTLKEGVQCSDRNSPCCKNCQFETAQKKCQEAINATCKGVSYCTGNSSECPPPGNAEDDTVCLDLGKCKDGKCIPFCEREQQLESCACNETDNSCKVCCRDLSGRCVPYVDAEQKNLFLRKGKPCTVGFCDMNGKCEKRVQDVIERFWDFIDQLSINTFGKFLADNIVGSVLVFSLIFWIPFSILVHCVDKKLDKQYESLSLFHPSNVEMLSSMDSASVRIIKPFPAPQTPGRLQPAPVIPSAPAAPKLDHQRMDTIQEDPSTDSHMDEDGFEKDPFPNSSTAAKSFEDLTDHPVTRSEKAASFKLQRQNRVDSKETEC

inhibition, inactive:
CCOC(=O)[C@]12CCCC=C1N(CCCOC)C(=O)[C@@H]2CC(=O)N1CCOCC1 2.05%, COc1ccc(Cl)cc1NC(=O)COC(=O)c1ccc(Br)o1 -0.97%, CCOC(=O)c1c(S(=O)(=O)Nc2cccc(Cl)c2)c(C)n(C)c1C -9.22%, COc1ccccc1CC1(C)C(=O)Nc2ccc(OC(F)(F)F)cc21 (centres undefined) 6.39%, COc1cc(NC(=O)C2CCCN(S(=O)(=O)c3ccc(C(C)(C)C)cc3)C2)cc(OC)c1 (centres undefined) 3.29%, Cc1ccc(CC2(C)C(=O)Nc3ccc(OC(F)(F)F)cc32)cc1 (centres undefined) 8.02%, O=C(OC12CCCN(C1)/C(=C/c1cccnc1)C2)C1CCCC1 (centres undefined) 1.56%, C[C@@H](NC(=O)c1ccccc1OCC(=O)Nc1ccc(I)cc1)C(=O)N(C)Cc1ccccc1 2.09%, O=C(CNS(=O)(=O)c1ccccc1F)N1CCN(c2ccccn2)CC1 -2.81%, Cc1cc(=O)[nH]c(SCC(=O)Nc2ccc(Cl)cc2C)n1 3.04%, FC(F)(F)c1cccc(Cn2ccc3ccc(-c4ccc5ccn(Cc6ccccc6)c5c4)cc32)c1 -14.4%, CCOC(=O)[C@]12CCCCC/C=C\1N(Cc1ccc(OC)cc1)C(=O)[C@H]2CC(=O)N1CCOCC1 -0.25%, C=C1C(C(C)C)N(C)C2=NC(c3ccccc3)CC(=O)N12 (centres undefined) -5.62%, COc1ccc(CN(CCN2CCOCC2)C(=O)c2ccc(C)cc2)cc1OC 2.83%, O=C(CCCCCN1C(=O)C2C3C=CC(C3)C2C1=O)Nc1ccccc1 (centres undefined) 4.34%, O=C(OCC#CCSc1nnc(-c2ccco2)o1)c1ccc(F)cc1 -3.45%, O=[N+]([O-])c1cc(S(=O)(=O)NCCc2ccccn2)ccc1Cl 0.55%, Cc1cc(C)cc(OCC(=O)O/N=C(\N)Cc2ccc([N+](=O)[O-])cc2)c1 3.53%, O=C(NN1C(=O)C2C3C=CC(O3)C2C1=O)c1ccccc1 (centres undefined) 0.75%, COc1cccc2c(O)cc(=O)n(C)c12 -4.7%, O=C1CCC2(CCC(c3ccc(Cl)cc3)CC2)N1CCO (centres undefined) 1.61%, CCN=C1SC(CC(=O)Nc2ccc(C)cc2)C(=O)N1CC (centres undefined) -7.43%, NC(c1csc(NC(=O)Nc2cccc(C(F)(F)F)c2)n1)C1CCCCC1 (centres undefined) 3.01%, CC1Cc2ccccc2N1C(=O)CSc1nc2ccccc2o1 (centres undefined) 2.14%, Cc1ccccc1C(=O)O -1.22%, C=CCC[C@H](Cc1ccc(F)cc1)C(=O)OC[C@@H](NC(=O)[C@@H](CC=C)CC(=O)N[C@H](CO)Cc1ccccc1)C(C)(C)C 4.84%, C=CS(=O)(=O)N(Cc1nnn(Cc2ccccc2)c1Br)[C@H](C(=O)OC)C(C)C 2.02%, Cc1cc(C)nc(NC(=S)N2CCN(c3ccc(C(F)(F)F)cn3)CC2)c1 -0.9%, Cc1ccccc1OS(=O)(=O)c1cccc([N+](=O)[O-])c1 3.53%, O=C(CN1CCCCCC1)Nc1ccc(S(=O)(=O)N2CCCCC2)cc1 -1.57%, COC(=O)C[C@@H]1CC[C@@H]2[C@@H](COc3ccc(NC(=O)Nc4ccc(F)c(F)c4)cc3C(=O)N2C)O1 1.31%, CCn1c(SCC(=O)N/N=C/c2ccccc2OCC(=O)O)nnc1-c1ccc(C(C)(C)C)cc1 -1.28%, CCCCCN1CCCCC(NC(=O)C(C)CCC)C1=O (centres undefined) -3.79%, N#Cc1ccccc1OC[C@@H](O)CN1CCC(C(O)(c2ccccc2)c2ccccc2)CC1 -1.12%, O=C(CCS(=O)(=O)c1ccccc1)Nc1ccc(Cl)c(Cl)c1 5.76%, CCOC(=O)C1CCN(C(=O)C(C)(C)NC(=O)Nc2ccccc2Cl)CC1 -3.66%, O=C(CCNS(=O)(=O)c1ccccc1C(F)(F)F)NCc1ccc2c(c1)OCO2 -0.25%, Cc1c(C)c2ccc(OCC(=O)N3CCN(c4cccc(Cl)c4)CC3)cc2oc1=O -9.1%, O=C(CSc1nnc(-c2ccccc2)n1Cc1ccco1)Nc1ccccc1-c1ccccc1 3.73%, O=c1c2ccccc2ccc2ccc(P(=O)(O)O)cc12 -16.1%, CC(=O)c1ccc(Cc2ncc(C(F)(F)F)cc2Cl)s1 -2.56%, CC(=O)OCCN1CCCC12CCC(c1ccccc1)CC2 (centres undefined) -1.85%

inhibition, active:
Cc1cc(Nc2ccccc2)n(C(=O)c2ccc(N)cc2)n1 8.62%, COc1ccc(-c2ccc(CN3C(CC(C)C)C(=O)N(Cc4cn(CC5CCCCC5)nn4)CCS3(=O)=O)cc2)cc1 (centres undefined) 9.87%, O=C(CSCc1ccc(Br)cc1)Nc1ccc(S(=O)(=O)N2CCCCCC2)cc1 12.9%, Cc1cc(C)c(C#N)c(SCc2[nH]nc3c2C(c2ccccc2)C(C#N)=C(N)O3)n1 (centres undefined) 12.4%, C=CC(COCc1ccccc1)N(CC(=O)OC)S(=O)(=O)c1cc(Br)ccc1OC (centres undefined) 9.3%, COc1ccc(C(N)c2csc(NC(=O)Nc3cccc(C(F)(F)F)c3)n2)cc1 (centres undefined) 13.7%, O=C(c1ccccc1)N1CCN(c2ccc([N+](=O)[O-])c(NCc3ccco3)c2)CC1 9.15%, O=C(Cc1ncc(C(F)(F)F)cc1Cl)Nc1cccc(Br)c1 10.2%, CC(C)(C)OC(=O)N1CCC(NC(=O)c2[nH]cnc2C(=O)N[C@@H](Cc2ccccc2)C(=O)OCc2ccccc2)CC1 14.3%, COc1ccc(C(CNC(=O)c2cc(S(=O)(=O)Nc3cccc(C)c3)ccc2C)N2CCCC2)cc1 (centres undefined) 10.3%, O=C(Cc1ccc(Cl)c(Cl)c1)Nc1ccc(SC(F)F)cc1 8.77%, Cc1ccc(-c2nnc(SCC(=O)Nc3ccc(Oc4ccccc4)cc3)n2Cc2ccco2)cc1 9.36%
